According to PubChem BioAssay AID1963822 (ICCB-Longwood Screening Facility, Harvard Medical School, 2024):
Among all 55,000 compounds or so, about 90 (0.2%) were called active. No rule for the calls is given here. The entries come from a sample that favours actives as a whole.

Test: growth inhibitors of anaerobic choline-fed gram-negatives, minimal medium, absorbance (AID 1963822)
Details: Gram-negative bacterium anaerobic choline minimal medium
[1] = measured here: choline growth z-score, timepoint 1, stronger effect = lower value

| Compound | z-score (stronger effect = lower value) | z-score [1] |
| --- | --- | --- |
| CCOC(=O)c1cnc2c(-c3ccccc3)c(COc3ccccc3)nn2c1N | -0.05 (inactive) | -0.12 |
| COc1ccc(NC(=O)C2CCN(C(=O)c3ccc(-c4noc(C)n4)cc3)CC2)cc1OC | 0.58 (inactive) | -0.71 |
| CCCCC(=O)Nc1cc(N2CCn3c(nc4ccccc43)C2)ccc1C | -0.54 (inactive) | 0.09 |
| CCCCC[C@@](C)(O)/C=C/[C@H]1C=CC(=O)[C@@H]1C/C=C\CCCC(=O)O | -0.26 (inactive) | 0.66 |
| CCCC[C@H](C)C[C@H](O)/C=C/[C@@H]1[C@@H](CCCCCCC(=O)O)[C@@H](O)C[C@H]1O | 0.5 (inactive) | -0.78 |
| Cc1ccc2c(c1)OCC(=O)N2CC(=O)O | -1.28 (inactive) | -1.54 |
| Cc1sc2cc(C(=O)NCCN3CCN(C)CC3)[nH]c2c1CN1CCCCC1 | -0.21 (active) | -4.45 |
| CCOc1ccc(N2CCCCn3c2nc2c3c(=O)n(CCC(C)C)c(=O)n2C)cc1 | -0.58 (inactive) | 0.29 |
| CCN1CCN(C(=O)C2CCCN(S(=O)(=O)c3cc(-c4noc(C5CC5)n4)sc3C)C2)CC1 (stereo not given) | 0.63 (inactive) | 0.78 |
| CCC(=O)Nc1cccc(-c2noc(C3CCCN(C(=O)c4ccc(F)cc4)C3)n2)c1 (stereo not given) | 0.07 (inactive) | -0.16 |
| COc1cc(C2OC(c3ccccc3)=NN2C(C)=O)ccc1O (stereo not given) | -1.46 (inactive) | -1.53 |
| CC1CCN(CCCNC(=O)Cc2ccc(NC(=O)N3CCSc4ncccc43)cc2)CC1 | 1.04 (inactive) | 0.79 |
| c1ccc(CCNc2c3c(nc4nncn24)CCC3)cc1 | 0.56 (inactive) | 0.78 |
| CCN(CC)C(=O)CSc1nnc2c3ccccc3nc(-c3ccccc3)n12 | 2.11 (inactive) | 1.21 |
| Cc1nc(N2CCC(C(=O)N3CCOCC3)CC2)c2c(C)c(C)oc2n1 | -0.5 (inactive) | -0.48 |
| O=C(CCc1nc(CSc2nnc(-c3ccccc3)o2)no1)Nc1ccc(F)c(Cl)c1 | -0.29 (inactive) | -0.24 |
| Cc1nn(-c2ccccc2)c2sc(C(=O)N3CCN(c4cccc(Cl)c4)CC3)cc12 | 0.97 (inactive) | 1.5 |
| COc1ccc2nc(-n3nc(C)c4c3NC(=O)CC4c3cc(Br)ccc3OC)sc2c1 (stereo not given) | -0.06 (inactive) | 0.15 |
| COc1cc(OC)cc(C(=O)Nc2nc(CC(=O)Nc3ccc(OC)c(OC)c3)cs2)c1 | -0.43 (inactive) | -0.34 |
| CCOc1ccc(NC(=O)Nc2ccc(-c3cc4cc(Cl)ccc4[nH]3)cc2)cc1 | -0.97 (inactive) | -1.43 |

| Compound | z-score (stronger effect = lower value) | z-score [1] |
| --- | --- | --- |
| Cc1nc(-c2csc(S(=O)(=O)N3CCCC(C(=O)N4CCCCC4)C3)c2)no1 (stereo not given) | 0.63 (inactive) | -0.32 |
| O=C(CC1CCCC1)N1CCN=C1N1CCCC1 | -1.26 (inactive) | -0.58 |
| Cc1ccc(-n2cc(C(=O)O)c3ccccc3c2=O)cc1 | 1.03 (inactive) | 0.91 |
| COc1ccc(-c2nn(-c3ccccc3)cc2C2CC(c3ccccc3)=NN2S(C)(=O)=O)cc1 (stereo not given) | 0.58 (inactive) | 0.97 |
| O=C(CSc1ccccc1)N1CCN(Cc2cc(=O)n3nc(-c4ccccc4F)sc3n2)CC1 | 0.75 (inactive) | 0.13 |
| CCCCCCCC/C=C\CCCCCCCC(=O)OC[C@H](CO)OC(C)=O | 0.47 (inactive) | 0.34 |
| O=S(=O)(Nc1ccc(F)cc1)c1cc(-c2noc(C3CC3)n2)cs1 | 0.08 (inactive) | -0.4 |
| CCC1(CC)Cc2ccccc2-c2[nH]c(=O)n(CC3=CCCO3)c(=O)c21 | 0.12 (inactive) | -1.14 |
| O=C(CN1C(=O)CSc2ccc(S(=O)(=O)N3CCCC3)cc21)Nc1cccnc1 | 0.64 (inactive) | 0.19 |
| COc1cc(C2Nc3c(C)cc(C)cc3[C@H]3OCC[C@@H]23)cc(Br)c1OC (stereo not given in full) | 0.49 (inactive) | 0.1 |
| COc1ccc(NC(=O)CSc2nc3ccccc3n2Cc2ncc(C)c(OC)c2C)cc1 | 0.8 (inactive) | 0.74 |
| CNC(=O)c1ccc(NC(=O)N2CCCCc3ccccc32)cc1 | 0.76 (inactive) | -0.19 |
| Cc1[nH]nc2c1C(C(=O)c1cccc(Cl)c1)CC(=O)N2 (stereo not given) | 0.36 (inactive) | 0.1 |
| CCCCCC(=O)CC[C@H]1[C@H](O)CC(=O)[C@@H]1C/C=C\CCCC(=O)O | 0.71 (inactive) | 1.09 |
| CC(=O)Nc1ccc(N(C)CCCc2c(C)nn(C)c2C)c(C(=O)O)c1 | 0.96 (inactive) | 0.43 |
| CCCCC/C=C\C/C=C\CCCCCCCCCC(=O)O | -3.44 (active) | -3.23 |
| CCOC(=O)c1cnn(CCOC(=O)COC)c1NC(=O)COC | 0.06 (inactive) | 0.2 |
| C=CCSc1n[nH]c(NC(C)=O)n1 | 0.76 (inactive) | 0.64 |
| Cc1ccc(N2CC(c3nc(-c4ccc(N5CCCC5)cc4)no3)CC2=O)cc1C (stereo not given) | 0.33 (inactive) | 0.93 |
| Cc1nn(CC(=O)NCCc2c[nH]c3ccccc23)c(=O)c2noc(C)c12 | -1.18 (inactive) | -0.02 |
